Experimental data: PubChem BioAssay AID1159580 (chemical genetic matrix, 2015)
Where “and” joins values, the source holds several entries; their conditions need not be identical. Equal values may be shown once. About 2,000 (36%) of roughly 5,500 compounds were called active. About 18% were inconclusive and are not listed. Cut-off read from the data, not from the text of the source: active = normalized growth mostly below about 0.91 (no sharp cut-off); inconclusive = no clear call, values can overlap the other calls; inactive = mostly above about 0.92. The list shows a part of the results.

Experiment: chemical genetic growth profiling, strain panel (AID 1159580);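 note: tested at 20 µM; growth read once vehicle control cultures reached saturation at 30 °C; 1 = growth at the plate median or of vehicle wells; lower values mean less growth of the strain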
Details: S. cerevisiae deletion strains, growth OD

Measured: normalized growth

NCCCCN=C(N)N
inactive: locus YAL013W, strain DEP1, stronger effect = lower value 1 | locus YAL021C, strain ccr4, stronger effect = lower value 1.02 | locus YAL026C, strain drs2, stronger effect = lower value 1.03 | locus YAL030W, strain snc1, stronger effect = lower value 1.03 | locus YAL040C, strain CLN3, stronger effect = lower value 1 | locus YBL061C, strain skt5, stronger effect = lower value 1.01 | locus YBR009C, strain hhf1, stronger effect = lower value 1.02 | locus YBR021W, strain FUR4, stronger effect = lower value 0.983 | locus YBR023C, strain chs3, stronger effect = lower value 1.03 | locus YBR171W, strain sec66, stronger effect = lower value 1.03 | locus YBR229C, strain ROT2, stronger effect = lower value 0.996 | locus YBR231C, strain swc5, stronger effect = lower value 1.01 | locus YBR279W, strain paf1, stronger effect = lower value 1.01 | locus YCL011C, strain gbp2, stronger effect = lower value 1.03 | locus YCL016C, strain dcc1, stronger effect = lower value 1.01 | locus YCL029C, strain bik1, stronger effect = lower value 0.979 | locus YCL061C, strain MRC1 (second series), stronger effect = lower value 1.01 | locus YCL069W, strain vba3, stronger effect = lower value 1.02 | locus YCR088W, strain abp1, stronger effect = lower value 1.04 | locus YDL005C, strain med2, stronger effect = lower value 1.04 | locus YDL035C, strain GPR1, stronger effect = lower value 1.02 | locus YDL040C, strain nat1, stronger effect = lower value 1.02 | locus YDL074C, strain BRE1, stronger effect = lower value 0.992 | locus YDL101C, strain DUN1, stronger effect = lower value 0.998 | locus YDL134C, strain PPH21, stronger effect = lower value 1.04 | locus YDL185W, strain tfp1, stronger effect = lower value 0.976 | locus YDL192W, strain arf1, stronger effect = lower value 0.986 | locus YDR001C, strain nth1, stronger effect = lower value 1.01 | locus YDR069C, strain doa4, stronger effect = lower value 1.02 | locus YDR101C, strain arx1, stronger effect = lower value 0.968 | locus YDR137W, strain rgp1, stronger effect = lower value 1.04 | locus YDR150W, strain NUM1, stronger effect = lower value 1 | locus YDR159W, strain sac3, stronger effect = lower value 1 | locus YDR162C, strain NBP2, stronger effect = lower value 1.01 | locus YDR195W, strain ref2 1.04 | locus YDR297W, strain sur2, stronger effect = lower value 1.02 | locus YDR318W, strain mcm21, stronger effect = lower value 1 | locus YDR334W, strain swr1, stronger effect = lower value 1.02 | locus YDR335W, strain msn5, stronger effect = lower value 1.03 | locus YDR363W, strain ESC2, stronger effect = lower value 0.994 | locus YDR388W, stronger effect = lower value 0.976 | locus YDR392W, strain spt3, stronger effect = lower value 0.992 | locus YDR502C, strain sam2, stronger effect = lower value 0.987 | locus YEL003W, strain gim4, stronger effect = lower value 1.02 | locus YEL037C, strain rad23, stronger effect = lower value 1.02 | locus YEL061C, strain CIN8 (second series), stronger effect = lower value 1.03 | locus YEL061C, strain CIN8, stronger effect = lower value 1 | locus YER002W, strain NOP16, stronger effect = lower value 1.03 | locus YER015W, strain faa2, stronger effect = lower value 1.03 | locus YER016W, strain bim1, stronger effect = lower value 1.01 | locus YER110C, stronger effect = lower value 0.977 | locus YER111C, strain swi4, stronger effect = lower value 1.03 | locus YER155C, strain BEM2 (second series), stronger effect = lower value 1.02 | locus YER155C, strain BEM2, stronger effect = lower value 0.981 | locus YER167W, strain BCK2, stronger effect = lower value 0.999 | locus YFR010W, strain ubp6, stronger effect = lower value 1.04 | locus YGL078C, strain dbp3, stronger effect = lower value 0.981 | locus YGL086W, strain mad1, stronger effect = lower value 0.963 | locus YGL167C, strain pmr1, stronger effect = lower value 1.02 | locus YGL173C, strain kem1, stronger effect = lower value 1.02 | locus YGL227W, strain vid30, stronger effect = lower value 1.02 | locus YGL240W, strain doc1, stronger effect = lower value 1.02 | locus YGL248W, strain PDE1, stronger effect = lower value 1 | locus YGL253W, strain hxk2, stronger effect = lower value 1.02 | locus YGR078C, strain PAC10, stronger effect = lower value 1 | locus YGR135W, strain pre9, stronger effect = lower value 1 | locus YGR229C, strain SMI1, stronger effect = lower value 1.01 | locus YGR252W, strain gcn5, stronger effect = lower value 1.09 | locus YHR013C, strain ard1, stronger effect = lower value 1.12 | locus YHR027C, strain rpn1, stronger effect = lower value 1.02 | locus YHR030C, strain SLT2, stronger effect = lower value 0.993 and 1.01 | locus YHR079C, strain IRE1 (second series), stronger effect = lower value 0.987 | locus YHR079C, strain IRE1, stronger effect = lower value 1.01 | locus YHR094C, strain hxt1, stronger effect = lower value 0.974 | locus YHR142W, strain chs7, stronger effect = lower value 1.05 | locus YHR200W, strain rpn10, stronger effect = lower value 0.987 | locus YIL066C, strain RNR3, stronger effect = lower value 0.994 | locus YIL073C, strain SPO22, stronger effect = lower value 1.03 | locus YIL125W, strain kgd1, stronger effect = lower value 0.974 | locus YIR030C, strain dcg1, stronger effect = lower value 0.988 | locus YJL092W, strain hpr5, stronger effect = lower value 1.02 | locus YJL095W, strain BCK1 (second series), stronger effect = lower value 1.03 | locus YJL095W, strain BCK1, stronger effect = lower value 1.02 and 0.995 | locus YJL115W, strain asf1, stronger effect = lower value 1.03 | locus YJL129C, strain trk1, stronger effect = lower value 1.06 | locus YJL134W, strain LCB3, stronger effect = lower value 0.998 | locus YJL154C, strain vps35, stronger effect = lower value 1.02 | locus YJL164C, strain tpk1, stronger effect = lower value 1.02 | locus YJL166W, strain qcr8, stronger effect = lower value 1.02 | locus YJL168C, strain set2, stronger effect = lower value 0.981 | locus YJL187C, strain SWE1 (second series), stronger effect = lower value 0.997 | locus YJL187C, strain SWE1, stronger effect = lower value 1.02 | locus YJR043C, strain POL32, stronger effect = lower value 0.993 | locus YJR066W, strain TOR1, stronger effect = lower value 0.973 | locus YKL009W, strain mrt4, stronger effect = lower value 1 | locus YKL068W, stronger effect = lower value 0.994 | locus YKL085W, strain MDH1 (second series), stronger effect = lower value 0.993 | locus YKL085W, strain MDH1, stronger effect = lower value 0.993 | locus YKL160W, strain elf1, stronger effect = lower value 1.02 | locus YKL190W, strain CNB1, stronger effect = lower value 1.01 | locus YKR001C, strain vps1, stronger effect = lower value 0.963 | locus YKR026C, strain gcn3, stronger effect = lower value 1.02 | locus YKR091W, strain srl3, stronger effect = lower value 1.02 | locus YLL001W, strain dnm1, stronger effect = lower value 1.01 | locus YLL026W, stronger effect = lower value 1.02 | locus YLL041C, strain sdh2, stronger effect = lower value 1.02 | locus YLR027C, strain aat2, stronger effect = lower value 1.03 | locus YLR039C, strain RIC1, stronger effect = lower value 1.01 | locus YLR058C, strain SHM2, stronger effect = lower value 1.01 | locus YLR102C, strain apc9, stronger effect = lower value 0.985 | locus YLR113W, strain HOG1, stronger effect = lower value 1 | locus YLR221C, strain rsa3, stronger effect = lower value 1.01 | locus YLR258W, strain gsy2, stronger effect = lower value 1.02 | locus YLR262C, strain YPT6 (second series), stronger effect = lower value 1.04 | locus YLR262C, strain YPT6, stronger effect = lower value 1.06 | locus YLR268W, strain sec22, stronger effect = lower value 0.957 | locus YLR320W, strain mms22, stronger effect = lower value 1.02 | locus YLR330W, strain CHS5, stronger effect = lower value 0.978 | locus YLR342W, strain FKS1 (second series), stronger effect = lower value 1.01 | locus YLR342W, strain FKS1, stronger effect = lower value 1.01 | locus YLR357W, strain rsc2, stronger effect = lower value 1.05 | locus YLR370C, strain arc18, stronger effect = lower value 1.03 | locus YLR371W, strain rom2, stronger effect = lower value 0.972 | locus YLR384C, strain iki3, stronger effect = lower value 1.03 | locus YLR418C, strain cdc73, stronger effect = lower value 1.01 | locus YML016C, strain PPZ1, stronger effect = lower value 0.991 | locus YML032C, strain rad52, stronger effect = lower value 1.02 | locus YML120C, strain ndi1, stronger effect = lower value 1.04 | locus YML124C, strain tub3, stronger effect = lower value 0.987 | locus YMR058W, strain fet3, stronger effect = lower value 1.02 | locus YMR078C, strain ctf18, stronger effect = lower value 0.986 | locus YMR125W, strain sto1, stronger effect = lower value 1.03 | locus YMR129W, stronger effect = lower value 1.02 | locus YMR205C, strain PFK2, stronger effect = lower value 1.02 | locus YMR223W, strain ubp8, stronger effect = lower value 1 | locus YMR231W, strain pep5, stronger effect = lower value 1.03 | locus YMR263W, strain SAP30, stronger effect = lower value 1.01 | locus YMR307W, strain GAS1, stronger effect = lower value 1.04 and 0.995 | locus YNL067W, strain RPL9B, stronger effect = lower value 1.01 | locus YNL071W, strain lat1, stronger effect = lower value 1.02 | locus YNL153C, strain GIM3, stronger effect = lower value 1.01 | locus YNL175C, strain NOP13, stronger effect = lower value 0.997 | locus YNL183C, strain NPR1, stronger effect = lower value 0.959 | locus YNL197C, strain WHI3, stronger effect = lower value 1.01 | locus YNL209W, strain ssb2, stronger effect = lower value 1.02 | locus YNL224C, strain SQS1, stronger effect = lower value 1.01 | locus YNL233W, strain BNI4, stronger effect = lower value 0.988 | locus YNL248C, strain rpa49, stronger effect = lower value 1.02 | locus YNL250W, strain rad50, stronger effect = lower value 0.974 | locus YNL271C, strain bni1, stronger effect = lower value 0.976 | locus YNL298W, strain CLA4, stronger effect = lower value 0.969 | locus YNL307C, strain MCK1, stronger effect = lower value 0.973 | locus YNL322C, strain KRE1 (second series), stronger effect = lower value 1.03 | locus YNL322C, strain KRE1, stronger effect = lower value 1 | locus YNR049C, strain mso1, stronger effect = lower value 1.02 | locus YNR052C, strain pop2, stronger effect = lower value 0.995 | locus YOL012C, strain htz1 0.814 | locus YOL147C, strain pex11, stronger effect = lower value 0.993 | locus YOR001W, strain rrp6, stronger effect = lower value 1.03 | locus YOR061W, strain CKA2, stronger effect = lower value 1 | locus YOR069W, strain VPS5, stronger effect = lower value 0.994 | locus YOR070C, strain gyp1, stronger effect = lower value 1.02 | locus YOR080W, strain dia2, stronger effect = lower value 1.03 | locus YOR083W, strain WHI5 (second series), stronger effect = lower value 1.01 | locus YOR083W, strain WHI5, stronger effect = lower value 1.01 | locus YOR106W, strain vam3, stronger effect = lower value 1.04 | locus YOR136W, strain idh2, stronger effect = lower value 0.972 | locus YOR144C, strain elg1, stronger effect = lower value 0.984 | locus YOR184W, strain ser1, stronger effect = lower value 0.985 | locus YOR265W, strain rbl2, stronger effect = lower value 1.02 | locus YOR270C, strain vph1, stronger effect = lower value 1.05 | locus YOR290C, strain snf2, stronger effect = lower value 1.01 | locus YOR316C, strain cot1, stronger effect = lower value 0.983 | locus YPL051W, strain arl3, stronger effect = lower value 1.01 | locus YPL078C, strain atp4, stronger effect = lower value 1.03 | locus YPL106C, strain sse1, stronger effect = lower value 1.04 | locus YPL240C, strain hsp82, stronger effect = lower value 1.02 | locus YPL256C, strain CLN2, stronger effect = lower value 0.994 | locus YPR119W, strain clb2, stronger effect = lower value 0.988 | locus YPR141C, strain kar3, stronger effect = lower value 0.988 | locus YPR163C, strain tif3, stronger effect = lower value 0.975 | locus YPR167C, strain met16, stronger effect = lower value 0.986 | strain wtn01, stronger effect = lower value 0.939
